Laboratory results taken from paper PMC4336329 (PLoS ONE, 2015).
Screen size: about 310,000 compounds; about 14,000 (4.5%) showed an effect of 50% or more. Effects have a minus sign here. For the sample, strong results were picked, then their nearest neighbours and some compounds at random.

What follows are molecules tested against human ether-à-go-go-related gene (hERG) potassium channel (human, UniProt Q12809) (assay: primary screen, population patch clamp on CHO cells stably expressing hERG; higher = less effect of the substance).
Sequence of human ether-à-go-go-related gene (hERG) potassium channel (Q12809 whole entry, looked up): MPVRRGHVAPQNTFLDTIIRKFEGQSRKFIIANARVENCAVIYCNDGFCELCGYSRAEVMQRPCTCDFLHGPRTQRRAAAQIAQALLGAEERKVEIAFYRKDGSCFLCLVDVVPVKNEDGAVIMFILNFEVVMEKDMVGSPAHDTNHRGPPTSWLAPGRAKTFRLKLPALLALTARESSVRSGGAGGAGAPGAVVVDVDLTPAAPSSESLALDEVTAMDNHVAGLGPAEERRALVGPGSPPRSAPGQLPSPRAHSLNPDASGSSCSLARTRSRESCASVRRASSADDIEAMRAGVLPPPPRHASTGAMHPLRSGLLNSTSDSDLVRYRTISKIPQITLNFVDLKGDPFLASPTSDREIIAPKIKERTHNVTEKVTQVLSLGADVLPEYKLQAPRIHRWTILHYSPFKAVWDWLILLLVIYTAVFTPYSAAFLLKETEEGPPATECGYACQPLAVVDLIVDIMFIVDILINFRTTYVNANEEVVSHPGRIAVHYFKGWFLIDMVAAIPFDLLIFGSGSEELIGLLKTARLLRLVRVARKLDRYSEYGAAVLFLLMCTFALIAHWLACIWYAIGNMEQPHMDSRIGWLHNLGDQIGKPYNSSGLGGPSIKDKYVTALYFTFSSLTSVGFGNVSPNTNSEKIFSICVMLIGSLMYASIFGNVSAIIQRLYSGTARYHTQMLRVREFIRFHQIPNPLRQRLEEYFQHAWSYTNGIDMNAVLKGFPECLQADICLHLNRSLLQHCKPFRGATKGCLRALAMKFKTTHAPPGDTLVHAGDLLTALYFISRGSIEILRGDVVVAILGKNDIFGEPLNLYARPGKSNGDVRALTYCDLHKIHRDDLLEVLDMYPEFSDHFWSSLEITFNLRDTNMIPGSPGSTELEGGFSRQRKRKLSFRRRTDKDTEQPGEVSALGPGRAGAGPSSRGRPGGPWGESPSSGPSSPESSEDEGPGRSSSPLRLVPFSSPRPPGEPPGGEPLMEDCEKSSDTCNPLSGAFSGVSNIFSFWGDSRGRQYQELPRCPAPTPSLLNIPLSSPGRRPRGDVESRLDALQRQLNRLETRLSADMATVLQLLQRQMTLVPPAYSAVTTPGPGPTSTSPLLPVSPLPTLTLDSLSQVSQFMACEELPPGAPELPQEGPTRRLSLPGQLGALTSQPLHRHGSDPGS
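Also: peak tail current of the secondary pulse compared with the same well before compound.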

Compound	hERG current change (%, negative = inhibition) at 10uM [%]
COc1ccc(OCCC(=O)OCC(=O)NCCc2ccccc2)cc1	6.65
Brc1ccc2c(c1)C(C1=NCCN1)c1ccccc1CS2.O=C(O)/C=C\C(=O)O (centres unmarked)	-20.3
Cn1ncc2c(NCc3ccccc3)ncnc21	-11
CCOCc1nnc(NC(=O)CSc2ccc(C)cc2)s1	6.61
CN(C)c1nnnn1-c1ccc(Cl)cc1Cl	0.276
CCCOC(=O)c1c(NC(=O)C2C3C=CC(C3)C2C(=O)O)sc2c1CCC(C)C2 (centres unmarked)	-59.3
Cc1noc(/C=C/c2cccs2)c1S(=O)(=O)N1CCC(C(=O)NCCCN2CCC(C)CC2)CC1	-83.7
COc1cccc(CC(=O)OCC(=O)N2CCN(c3ccc(F)cc3)CC2)c1	-60.6
CCOCCCn1c(SCc2nc3ccccc3s2)nc2ccccc2c1=O	-2.07
O=C(NCCc1nc2ccccc2[nH]1)/C(=C/c1ccc2c(c1)OCO2)NC(=O)c1ccc(Cl)cc1Cl	-76.3
c1ccc(CCCCN2C(Nc3ccccc3)=NC[C@@H]2Cc2ccccc2)cc1	-71.5
CCOC(=O)N1CCC(NC(=O)c2cc3c(-c4ccccc4F)nn(C)c3s2)CC1	13.5
Cc1ccccc1S(=O)(=O)Cc1ccc(C(=O)N(C)C2CCCCC2)o1	-12.5
Oc1ccc(-c2nnc(Nc3cccc(O)c3)c3ccccc23)cc1	-7.99
Cc1ccc(OCc2ccc(C(=O)N3CCOCC3)cc2)cc1C	-12.7
Cn1c(SCC(=O)Nc2ccc(Br)cc2F)nnc1-c1ccco1	-26.7
C=CCN(CC=C)c1nc2ccccc2nc1C(C#N)C(=O)OCCOC (centres unmarked)	-29.8
Cc1ccc(-c2c(C(=O)NCc3ccccc3)oc(=O)c3ccccc23)cc1	1.98
COc1cccc(-c2ccc(NC(=O)C3CCCN(Cc4nccn4C)C3)cc2)c1 (centres unmarked)	-31.8
CCOC(=O)N1CCN(C(=O)CN(Cc2ccc(Cl)cc2)S(=O)(=O)c2ccc(C)cc2)CC1	-42.8
CCn1cc(C(=O)N2CCN(c3cccc(C)c3C)CC2)c(=O)c2ccc(C)nc21	-12.9
CCC(CC)C(=O)N1N=C(c2ccc(NS(C)(=O)=O)cc2)CC1c1ccc(C)cc1 (centres unmarked)	-7.85
Cc1ccc(NC(=S)N2CCN(CCN3C(=O)c4cccc5cccc(c45)C3=O)CC2)cc1	-1.29
CCOc1ccc(S(=O)(=O)N2CCOCC2)cc1NC(=O)CSCC(=O)Nc1ccc(C)cc1	-18.2

Compound	hERG current change (%, negative = inhibition) at 10uM [%]
OCCCc1cn(-c2ccccc2)c2ccccc12	7.41
COCCNc1c(-c2ccc(OC)cc2)nc2ccc(Cl)cn12	-39.5
COc1ccc2[nH]c(=O)c(CN(CCO)S(=O)(=O)c3ccc(C)cc3)cc2c1	-9.52
COc1cccc(NCc2nnc(SCC(=O)NC3CCS(=O)(=O)C3)n2C2CCCCC2)c1 (centres unmarked)	12.7
CCOC(=O)Cc1csc(NC(=O)CN2CCOCC2)n1	14.1
CCOC(=O)C1=C(C)NC(=O)CC1c1ccccc1OC (centres unmarked)	7.62
Cc1cccc(C(=O)NC(=S)NNC(=O)c2cccs2)c1	17.2
Cc1ccc(Cn2c(SCC(C)C)nc3c2c(=O)[nH]c(=O)n3C)cc1	4.21
CCN(CC(=O)NCc1cccs1)S(=O)(=O)c1ccccc1Cl	-11.3
CCC(Oc1ccccc1)C(=O)Nc1nnc(S(=O)(=O)N2CCCCC2)s1 (centres unmarked)	12.8
Cc1cccc(-c2nnc(NC(=O)c3cccs3)s2)c1	-21.7
Cc1ccccc1C1=NCC(=S)Nc2ccc(Cl)cc21	0.98
O=C(CCCN1C(=O)CSc2ncccc21)N1CCN(c2cccc(C(F)(F)F)c2)CC1	-56.5
Cc1ccc(OCC(O)CN2CC3(C)CC2CC(C)(C)C3)cc1.O=C(O)C(=O)O (centres unmarked)	-53.6
Clc1ccc(OCCCN2CCCC2)cc1Cl.O=C(O)C(=O)O	-67.7
CSc1ccc(C(=O)C2CCCN(C(=O)c3ccc4c(c3)OCO4)C2)cc1 (centres unmarked)	-34
Cc1cc(C)c2cc(C(=O)N3CCC(C(=O)c4ccc(F)cc4)CC3)[nH]c2c1	2.63
Cc1ccc(N2C(=O)CC(C)CC2=O)cc1	21.2
Cc1c[nH]c2cccc(OCC(O)CNC(C)(C)C)c12.Cl (centres unmarked)	-8.91
N/C(=N\OC(=O)c1ccccc1)c1ccccn1	12.9
CC(=O)c1cc(-c2ccccc2)n(CC(=O)N2CCCC2)c1C	13.3
COc1ccc(/C=C2\SC(=O)N(CC(=O)NCCCn3ccnc3)C2=O)cc1	-44.5
OC1C=CSc2nc3ccccc3n21 (centres unmarked)	4.02
